Screening results as filed in PubChem.
OPRM1-OPRD1 ag: agonists of human mu-delta opioid receptor heterodimerization; P35372+P41143; activation, % at 9.3 µM; cells, OPRM1-OPRD1 heterodimerization, luminescence; 340,000 compounds, 0.3% hits; in the data active means activation above about 18%;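 further: 0% = vehicle-treated cells and 100% = reference agonist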
HTR5A ag ctr: counter-screen for OPRM1-OPRD1 agonists: human HTR5A agonism; HTR5A agonist assay, luminescence, cell-based; activation, % at 9.3 µM; 340,000 compounds, 0.61% hits; AID 504692; in the data active means activation mostly above about 9.5%, no sharp cut-off; inactive means mostly below about 7.6%;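 further: 0% = cells with vehicle only and 100% = reference agonist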
Target sequence (P47898 whole entry, looked up): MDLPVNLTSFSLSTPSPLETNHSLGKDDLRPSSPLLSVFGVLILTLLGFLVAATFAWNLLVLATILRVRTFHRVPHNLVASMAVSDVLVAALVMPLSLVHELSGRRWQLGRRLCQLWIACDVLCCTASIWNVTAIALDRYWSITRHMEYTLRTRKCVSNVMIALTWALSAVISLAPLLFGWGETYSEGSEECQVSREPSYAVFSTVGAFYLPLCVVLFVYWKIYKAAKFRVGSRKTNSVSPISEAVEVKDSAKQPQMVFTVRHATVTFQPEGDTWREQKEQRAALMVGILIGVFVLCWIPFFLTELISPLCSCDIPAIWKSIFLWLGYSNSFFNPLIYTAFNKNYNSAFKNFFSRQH
OPRM1-OPRD1 inv: inverse agonist of human OPRM1-OPRD1 heterodimerization; cell-based MOR-DOR heterodimer luminescence, inverse agonism; inhibition, % at 9.3 µM; 340,000 compounds, 0.21% hits; AID 504357; in the data active means inhibition above about 22%, passing the limit was not always enough;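 further: 0% = cells with DMSO and 100% = wells without cells with DMSO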
HTR5A inv ag: HTR5A inverse agonism, opioid heterodimer counter-screen; 340,000 compounds, 0.083% hits; inhibition, % at 9.3 µM; HTR5A cell line, luminescence; P47898; in the data active means inhibition mostly above about 23%, no sharp cut-off; inactive means mostly below about 18%;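 further: 0% = cells with DMSO and 100% = no-cell wells with DMSO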
OPRM1-D1 inv cf: confirmation of human OPRM1-OPRD1 heterodimerization inverse agonists; shares compounds with OPRM1-OPRD1 inv; cells expressing OPRM1/OPRD1 heterodimer, luminescence; inhibition, % at 9.3 µM; 580 compounds, 20% hits; AID 504900; in the data active means inhibition above about 32%;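 further: 0% = cells with DMSO and 100% = wells lacking cells with DMSO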
HTR5A inv ctr2: inverse agonist of human HTR5A in OPRM1-OPRD1 counter-screen. inhibition, % at 9.3 µM. 580 tested, under 10 active. HTR5A-expressing cells, luminescence, inverse agonism. shares compounds with OPRM1-OPRD1 inv; call rule not given here;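 further: 0% = cells with DMSO and 100% = no-cell wells with DMSO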
* hit, by the source's call. The list is not random: actives were taken first. Their share in the collection is about 1.1%.

Cc1ccc2c(c1)C(=O)C(=O)N2CC(=O)OC(C)C was read as OPRM1-OPRD1 ag -10, HTR5A ag ctr -9, OPRM1-OPRD1 inv 55*, HTR5A inv ag 23, OPRM1-D1 inv cf 10 and HTR5A inv ctr2 -1.
For CCCCn1c(N)c(N(Cc2ccccc2OC)C(=O)c2ccc(N3CCCC3=O)cc2)c(=O)[nH]c1=O the results were OPRM1-OPRD1 ag -3, HTR5A ag ctr -1, OPRM1-OPRD1 inv 16 and HTR5A inv ag 2.
`COc1ccc(N(/N=C2\Sc3ccccc3C2=O)C(C)=O)cc1` gave OPRM1-OPRD1 ag -11, HTR5A ag ctr -9, OPRM1-OPRD1 inv 70*, HTR5A inv ag 23, OPRM1-D1 inv cf -26 and HTR5A inv ctr2 5.
For CCOc1ccc(NC(=O)c2ccc(NC(=S)NC3CC3)cc2)cc1 the results were OPRM1-OPRD1 ag -1, HTR5A ag ctr -3, OPRM1-OPRD1 inv 5 and HTR5A inv ag 7.
`Nc1ccccc1N=Cc1ccc(-c2cccc(Cl)c2)o1` gave OPRM1-OPRD1 ag 13, HTR5A ag ctr 4, OPRM1-OPRD1 inv -64 and HTR5A inv ag -11.
O=C(Nc1ccc(O)c(-c2nc3ccccc3s2)c1)c1cccs1 was read as OPRM1-OPRD1 ag -6, HTR5A ag ctr -5, OPRM1-OPRD1 inv 36*, HTR5A inv ag 13, OPRM1-D1 inv cf 4 and HTR5A inv ctr2 3.
For CN(C)S(=O)(=O)c1cccc(C(=O)Nc2ccccc2[N+](=O)[O-])c1 the results were OPRM1-OPRD1 ag -7, HTR5A ag ctr -1, OPRM1-OPRD1 inv 34*, HTR5A inv ag 9, OPRM1-D1 inv cf 8 and HTR5A inv ctr2 -8.
`ON(Cc1c(F)cccc1Cl)Cc1c(F)cccc1Cl` gave OPRM1-OPRD1 ag -7, HTR5A ag ctr -4, OPRM1-OPRD1 inv 35*, HTR5A inv ag 2, OPRM1-D1 inv cf 70* and HTR5A inv ctr2 9.
For Cc1cc(C(=O)COC(=O)c2ccc(O)cc2O)c(C)n1-c1ccccc1 the results were OPRM1-OPRD1 ag 12, HTR5A ag ctr 9, OPRM1-OPRD1 inv -47 and HTR5A inv ag 12.
Screening O=C(CSc1nnnn1C1CC1)N1CCN(c2ccccc2F)CC1 returned OPRM1-OPRD1 ag -2, HTR5A ag ctr 1, OPRM1-OPRD1 inv 9 and HTR5A inv ag 19.
Screening COc1cc(C(C)=O)ccc1OCc1cn(CC(=O)c2ccc(O)cc2)nn1 returned OPRM1-OPRD1 ag -7, HTR5A ag ctr -2, OPRM1-OPRD1 inv 32*, HTR5A inv ag 9, OPRM1-D1 inv cf inactive and HTR5A inv ctr2 -25.
For COc1ccc(NC(=O)CC2C(=O)N(Cc3ccccc3)C(=S)N2CCN2CCOCC2)cc1 (stereo not given) the results were OPRM1-OPRD1 ag 1, HTR5A ag ctr 1, OPRM1-OPRD1 inv -5 and HTR5A inv ag -4.
Screening COc1ccc(C(=O)Cc2nnc(C)s2)c(OC)c1 returned OPRM1-OPRD1 ag -12, HTR5A ag ctr -6, OPRM1-OPRD1 inv 78*, HTR5A inv ag 19, OPRM1-D1 inv cf 37* and HTR5A inv ctr2 9.
Screening CCCCCCn1c2c(c(=N)c3c1CCC3)CCC2 returned OPRM1-OPRD1 ag -3, HTR5A ag ctr -1, OPRM1-OPRD1 inv 18 and HTR5A inv ag -11.
`O=C(c1ccc(Cl)c(S(=O)(=O)N2CCOCC2)c1)N1CCN(c2ccccc2F)CC1` gave OPRM1-OPRD1 ag -1, HTR5A ag ctr 8, OPRM1-OPRD1 inv 5 and HTR5A inv ag -26.
For O=C(COC(=O)c1cc(S(=O)(=O)NCc2ccccc2)ccc1O)c1cc2ccccc2o1 the results were OPRM1-OPRD1 ag -8, HTR5A ag ctr -3, OPRM1-OPRD1 inv 41*, HTR5A inv ag 9, OPRM1-D1 inv cf -209 and HTR5A inv ctr2 -8.
Screening O=C1N(Cc2ccccc2)CC2(Br)COCOC12O (stereo not given) returned OPRM1-OPRD1 ag -9, HTR5A ag ctr -5, OPRM1-OPRD1 inv 45*, HTR5A inv ag 19, OPRM1-D1 inv cf -21 and HTR5A inv ctr2 -1.
For CCC(=O)NC(c1ccc(N(C)C)cc1)c1c(O)ccc2ccccc12 (stereo not given) the results were OPRM1-OPRD1 ag -2, HTR5A ag ctr -4, OPRM1-OPRD1 inv 10 and HTR5A inv ag 12.
For O=C(c1cnccn1)N(Cc1cccs1)C1(C(=O)NC2CCCCC2)CCCCC1 the results were OPRM1-OPRD1 ag 4, HTR5A ag ctr -1, OPRM1-OPRD1 inv -21 and HTR5A inv ag -10.
O=C(c1ccc(Cn2c(=O)[nH]c3ccccc3c2=O)cc1)N1CCN(c2ccccn2)CC1 was read as OPRM1-OPRD1 ag 0, HTR5A ag ctr 12, OPRM1-OPRD1 inv 2 and HTR5A inv ag -36.
`CCCN1/C(=C2/SC(=S)N(CC)C2=O)C=Cc2ccccc21` gave OPRM1-OPRD1 ag -2, HTR5A ag ctr -3, OPRM1-OPRD1 inv 14 and HTR5A inv ag 2.
Screening COc1ccc(C(=O)NCCc2c[nH]c3ccc(OC)cc23)cc1 returned OPRM1-OPRD1 ag -3, HTR5A ag ctr 3, OPRM1-OPRD1 inv 12 and HTR5A inv ag -11.
Screening O=C1NC(=S)S/C1=C\c1cc(Cl)cc(Cl)c1O returned OPRM1-OPRD1 ag -7, HTR5A ag ctr 0, OPRM1-OPRD1 inv 35*, HTR5A inv ag -2, OPRM1-D1 inv cf -59 and HTR5A inv ctr2 -13.
N#Cc1ccc(-c2csc(NC(=O)C3CC3)n2)cc1 was read as OPRM1-OPRD1 ag 1, HTR5A ag ctr 2, OPRM1-OPRD1 inv -3 and HTR5A inv ag -7.
O=C(C[N+]1(CC#Cc2ccccc2)CCOCC1)c1ccc(Cl)cc1 was read as OPRM1-OPRD1 ag -6, HTR5A ag ctr -2, OPRM1-OPRD1 inv 33*, HTR5A inv ag 5, OPRM1-D1 inv cf inactive and HTR5A inv ctr2 -14.
Screening O=C(Cn1cnc([N+](=O)[O-])c1)c1ccc(F)cc1 returned OPRM1-OPRD1 ag -1, HTR5A ag ctr 2, OPRM1-OPRD1 inv 4 and HTR5A inv ag 9.
For COc1ccc(NS(=O)(=O)c2ccc3ccccc3c2)c2ncccc12 the results were OPRM1-OPRD1 ag -7, HTR5A ag ctr -5, OPRM1-OPRD1 inv 39*, HTR5A inv ag 12, OPRM1-D1 inv cf 10 and HTR5A inv ctr2 -11.
For Cc1oc2c(c1C(=O)c1ccc(Cl)cc1)C(=O)C(=O)c1ccccc1-2 the results were OPRM1-OPRD1 ag 3, HTR5A ag ctr 0, OPRM1-OPRD1 inv -17 and HTR5A inv ag 0.
`Cc1ccc(C(=O)C2=C(O)C(=O)N(Cc3cccnc3)C2c2ccc(OC(C)C)cc2)o1` (stereo not given) gave OPRM1-OPRD1 ag -6, HTR5A ag ctr 2, OPRM1-OPRD1 inv 19 and HTR5A inv ag -14.
For COC(=O)c1ccc(OCC(=O)NCCC2=CCCCC2)c(OC)c1 the results were OPRM1-OPRD1 ag -3, HTR5A ag ctr -3, OPRM1-OPRD1 inv 10 and HTR5A inv ag -6.
Screening COc1ccc(-c2csc(NC(C)=O)n2)cc1OC returned OPRM1-OPRD1 ag -2, HTR5A ag ctr -2, OPRM1-OPRD1 inv 10 and HTR5A inv ag -19.
